Data as given in PubChem BioAssay AID939 (National Center for Advancing Translational Sciences (NCATS), 2007).
Inconclusive results are not listed.

Assay: Confirmation Concentration-Response Assay for Agonists of the Thyroid Stimulating Hormone Receptor; also: reference of the scale not given here
Conditions: HEK293 TSHR-CNG cells, membrane potential dye, cAMP; measured here: parental HEK293 counter-screen max
Outline: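 TSHR+CNG HEK293 cells plated 20–36 h; membrane potential dye + 100 uM RO 20-1724, 60 min RT; cpd 30 min; fluorescence em 590 nm, bottom read. Parental CNG cells counterscreen endogenous targets.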

Row | SMILES | max response
1 | CCc1ccccc1NC1=NCC(=O)N1Cc1ccc(OC)cc1 | -6.12%
2 | COc1ccc(-c2cc(C(F)(F)F)nc(SCCC(=O)N3CCOCC3)n2)cc1 | 13%
3 | Nc1cc(CN2C(=O)c3ccccc3C2=O)cc(Cl)c1O | 4.5%
4 | Cc1ccc2nc(SCC(=O)O)nc(C)c2c1 | 13%
5 | O=S1(=O)N=C(Oc2ccccc2)c2ccccc21 | -6.77%
6 | NC(=O)c1nsc(C(=O)N(CC(=O)NCc2ccc3c(c2)OCO3)C2CCCC2)c1N | 7.46%
7 | CCOc1ccc(N(CC(=O)Nc2ccc(C)cc2)S(=O)(=O)c2c(C)noc2C)cc1 | 5.32%
8 | COc1cccc(C(c2nnnn2Cc2ccccc2)N2CCN(C(=O)c3ccco3)CC2)c1OC (stereo not drawn) | -3.51%
9 | COc1ccc(C(=O)N(Cc2ccco2)Cc2cccs2)c(O)c1 | -7.34%
10 | Cc1cccc(NC(=O)CSc2nnc(-c3ccccc3)n2N)c1C | -2.22%
11 | Cc1ccccc1-c1nc(CN2CCC(C(=O)N3CCN(c4ccccn4)CC3)CC2)c(C)o1 | 17.1%
12 | COc1cc2c(N3CCOCC3)cc(O)c(CC(=O)Nc3ccccc3)c2cc1OC | -10.7%
13 | O=C1N(c2ccccc2)C2CS(=O)(=O)CC2N1c1ccc(Cl)c(Cl)c1 (stereo not drawn) | -23.3%
14 | Oc1ccccc1-c1cc(C(F)(F)C(F)F)nc(-c2ccccc2)n1 | 3.44%
15 | COC(=O)c1cc(NC2c3ccccc3C(=O)N2c2cccnc2)cc(C(=O)OC)c1 (stereo not drawn) | 17.7%
16 | Cc1cc(Cl)c(S(=O)(=O)Nc2ccc3c(c2)OCO3)cc1OCC(N)=O | -8.28%
17 | CCOC(=O)c1cnc(-n2nc(C)cc2C)nc1-n1nc(C)cc1C | -6.3%
18 | CCOC(=O)CSc1nnc(NC(=O)c2cccc(S(=O)(=O)N3CCCCC3)c2)s1 | -6.14%
